# Screening results as filed in PubChem BioAssay.
# A selection: hits, their analogues and other compounds. The true share with any hit is near 4.7%.
# D1 ag: Allosteric Agonists of the Human D1 Dopamine Receptor: qHTS | HEK293 T-REx D1 cells, calcium flux, agonist mode | D(1A) dopamine receptor (Homo sapiens), P21728 | AID 504660, 2011 | activation, % at 2 µM | actives 1% (n = 360,000)
#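 Tetracycline-induced HEK293 TREx D1 cells, force-coupled to calcium signalling, were dye-loaded with a no-wash calcium kit. Compound was pin-added after a 10 s baseline. Fluorescence was read kinetically at 1 cycle/s for 180 s, with calcium rises flagged as agonism.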
# D1 antagonist: Antagonist of Human D 1 Dopamine Receptor: qHTS. HEK293 TREx D1 cells, calcium flux, dopamine EC80; hits give low values. activity change, negative = inhibition, % at 10 µM. actives 3.2% (n = 360,000); in the data active = activity change below about -30%
#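 Antagonism measured as reduced calcium response to an EC80 dopamine addition following 180 s compound pre-read; cells were inducible HEK293 Trex D1 plated overnight at 30 C, read kinetically at 1 cycle/sec.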
# TRHR PAM: qHTS for Small Molecule Agonists and Allosteric Enhancers of Human TRH Receptor: Primary Screen for Enhancers; Thyrotropin-releasing hormone receptor (Homo sapiens), P34981; TRHR cells, fluo-8 calcium fluorescence, EC20 TRH enhancement; enhancement, % at 2 µM; actives 0.66% (n = 360,000); AID 493056, 2011; in the data active = enhancement above about 30%
# Target sequence (P34981 whole entry, looked up): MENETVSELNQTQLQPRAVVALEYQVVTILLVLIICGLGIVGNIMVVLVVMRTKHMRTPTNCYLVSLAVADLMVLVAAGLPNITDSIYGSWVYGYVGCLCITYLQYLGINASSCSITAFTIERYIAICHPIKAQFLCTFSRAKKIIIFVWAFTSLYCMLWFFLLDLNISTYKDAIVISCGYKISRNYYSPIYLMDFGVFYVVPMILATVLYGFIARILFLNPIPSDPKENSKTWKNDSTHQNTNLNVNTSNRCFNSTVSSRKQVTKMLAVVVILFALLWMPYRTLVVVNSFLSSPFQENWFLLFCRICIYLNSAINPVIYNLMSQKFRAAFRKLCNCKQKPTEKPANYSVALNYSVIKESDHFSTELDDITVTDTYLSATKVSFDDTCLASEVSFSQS
#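 TRHR-expressing cells loaded with fluo-8 calcium dye were read kinetically (ex 480/em 530) during compound addition, then stimulated with an EC20 of TRH (10 nM final). Enhancement of the Gq-mediated intracellular calcium response was scored.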
# TRHR agonist: qHTS for Small Molecule Agonists and Allosteric Enhancers of Human TRH Receptor: Primary Screen for Agonists; activation, % at 2 µM; actives 0.18% (n = 360,000); TRHR cells, calcium flux fluo-8, FDSS agonist mode; Thyrotropin-releasing hormone receptor (Homo sapiens), P34981
#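 Fluo-8-loaded TRHR cells; 10 s baseline, compound added, kinetic Ca2+ fluorescence read 1/s, agonist mode.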
# D1 potentiator: Potentiators of Human D1 Dopamine Receptor: qHTS; D(1A) dopamine receptor (Homo sapiens), P21728; HEK293 TREx D1 cells, calcium flux, dopamine EC20 potentiation; potentiation, % at 10 µM; actives 0.036% (n = 360,000); AID 504651, 2011; in the data active = potentiation above about 30%
# Numbers stand for hits; n = inactive; x = not tested or not shown. Cut-off read from the data, not from the text of the source, unless noted: active = activation above about 30%; inactive = the rest.
SMILES,D1 ag,D1 antagonist,TRHR PAM,TRHR agonist,D1 potentiator
Brc1[nH]nc2ccccc12,n,-33,n,n,n
COC(=O)Cc1ccc(NC(=S)N2CCN(c3cccc(O)c3)CC2)cc1,n,-38,n,n,n
CC(=O)c1c(C)[nH]c(C(=O)Nc2cccc(S(=O)(=O)N(C)c3ccccc3)c2)c1C,n,-44.4,n,n,n
CCn1cc(CN2CCC(C(=O)Nc3cccc(-c4cscn4)c3)CC2)cn1,n,n,n,n,n
Cc1ccc(NC(=O)c2ccccc2NS(=O)(=O)c2ccc(F)cc2)cc1S(=O)(=O)N1CCCCC1,n,n,n,n,n
CCOc1ccc(C(C(=O)NC2CCCC2)N(CCCO)C(=O)c2ccc(-c3ccccc3)[nH]2)cc1 (stereo not given),n,-30.4,n,n,n
O=C(O)c1ccc(CSc2nc(-c3ccc(Cl)cc3)cc(C(F)(F)F)n2)cc1,37,n,n,n,n
CC(=O)c1cccc(NC(=O)Cn2c(=O)oc3cc(S(=O)(=O)NC4CCCC4)ccc32)c1,n,n,n,n,n
Cc1ccc(-c2ccc(SCC(=O)c3ccccc3)nn2)cc1,n,n,n,n,n
O=C(/C=C/Nc1ccc(F)c(Cl)c1)c1ccco1,n,-37,n,n,n
Clc1ccc(OCc2nnc(SCc3nnc(-c4ccccc4)o3)o2)c(Cl)c1,35,n,n,n,n
Cn1c(=O)cc(OCC(=O)NCCCN2CCN(c3ccccc3F)CC2)c2ccccc21,n,n,n,n,n
COc1ccc(C2C=C(c3ccc(C)cc3)Nc3ncnn32)cc1 (stereo not given),n,n,n,n,n
CC(Nc1ccc(S(=O)(=O)N2CCN(C)CC2)cc1[N+](=O)[O-])c1ccccc1 (stereo not given),n,-73,n,n,n
Cc1ccc2c(=O)cc(C(=O)Nc3ccc(S(=O)(=O)N(C)Cc4ccccc4)cc3)oc2c1,n,n,n,n,n
Cc1csc2nc(COc3ccc(NC(=O)COc4ccccc4F)cc3)cc(=O)n12,n,n,n,n,n
O=c1[nH][nH]c(-c2ccccc2)c1C=Nc1cccc(Cl)c1,n,-34,n,n,n
COc1ccc(-c2noc(N3CCC(C(=O)Nc4ccccc4OC)CC3)n2)cc1,n,-34,n,n,n
CC(CCc1ccc(O)cc1)NCCC(c1ccccc1)c1ccccc1 (stereo not given),87,n,n,n,n
COc1ccc(OC)c(CCNC(=O)c2cc3c(=O)oc4ccc(C)cc4c3s2)c1,n,n,n,n,n
COc1ccc(C2C=C(c3ccc(Cl)c(Cl)c3)Nc3ncnn32)cc1 (stereo not given),48.3,n,n,n,n
COc1cccc(N=Nc2c(C)[nH]n(-c3ccccc3)c2=O)c1,n,n,n,n,n
COC(=O)c1c(C(=O)OC)c(-c2cccc(Cl)c2)n2c1CS(=O)C2 (stereo not given),n,n,n,n,n
Cc1cccc(CCNC(=O)C2CCN(S(=O)(=O)c3cccc4cccnc34)CC2)c1,n,n,n,n,n
CC(C)(C)C(=O)NC(=S)NNC(=O)c1ccc(Cl)cc1Cl,397,n,n,102,n
SMILES,D1 ag,D1 antagonist,TRHR PAM,TRHR agonist,D1 potentiator
COc1ccccc1NC(=O)N(Cc1cccs1)Cc1cc2cc3c(cc2[nH]c1=O)OCO3,n,-34,n,n,n
O=C(CSc1nc2ccccc2o1)Nc1ccccc1,n,-36.6,n,n,n
CN1CCN(C(c2cccc(Br)c2)c2sc3nc(-c4ccco4)nn3c2O)CC1 (stereo not given),n,x,n,n,n
CCOC(=O)Oc1ccc(/C=C2\N=C(C)OC2=O)cc1,n,n,n,n,n
CCOC(=O)C1CCCN(C(=O)c2cc3cc(Br)ccc3oc2=O)C1 (stereo not given),n,n,31,n,n
CC(C)=CCN1CCN(Cc2ccc(C#CC(C)(C)O)s2)CC1CCO (stereo not given),n,-37,n,n,n
